In PubChem BioAssay (EPA / NIEHS) one finds outcome and AC50 data, which are given here for three molecules.

The target in assay [1] is Nuclear respiratory factor 1 (Homo sapiens) (UniProt Q16656). The assay is described as follows: ATG_NRF1_CIS: Attagene CIS-FACTORIAL HepG2 Assay for human Nuclear Respiratory Factor 1 (NRF1) Orphan Gene (AID 2282987). The note with it: HepG2 NRF1 cis-element reporter, Attagene multiplex; actives raise or lower the signal. Summed up:
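Endogenous NRF1-driven reporter transcription measured in transiently transfected human HepG2 liver cells. Readout: reporter mRNA by RT-PCR and capillary electrophoresis with fluorescence detection, 24 h post-dosing. Gain or loss of signal fitted relative to DMSO baseline.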

Assay [2] in a line: ATG_NFI_CIS: Attagene CIS-FACTORIAL HepG2 Assay for human Nuclear Factor I (NFI) (AID 2282989). The following applies: HepG2 cis-regulatory reporter, NFI response element transcription; actives raise or lower the signal. Summed up: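 Multiplexed cis-reporter system in human HepG2 cells reports native TF activity as reporter mRNA induction 24 h post-dose. Fragments labelled with 6-FAM, HpaI-digested and resolved by capillary electrophoresis; activity fitted both directions versus DMSO.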

Assay [3] has as its target Myc proto-oncogene protein (Homo sapiens) (UniProt P01106). Kind of assay: ATG_Myc_CIS: Attagene CIS-FACTORIAL HepG2 Assay for human Myelocytomatosis (Myc) Proto-Oncogene Transcription Factor (AID 2282990). The following applies: HepG2, Attagene cis-reporter transcription factor activity; actives raise or lower the signal. The method, boiled down: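 Read-out: fluorescent reporter mRNA fragments resolved by capillary electrophoresis after RT-PCR. Human HepG2 liver cells carried transfected cis-element reporter units and were dosed for 24 h. Gain or loss of signal fitted relative to DMSO baseline.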

The nature of assay [4]: ATG_NF_kB_CIS: Attagene CIS-FACTORIAL HepG2 Assay for human Nuclear Factor Kappa B (NF-kB) (AID 2282991). The following applies: HepG2 Attagene cis-factorial NF-kB reporter mRNA; actives raise or lower the signal. Summed up: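 Read-out: reporter transcript levels quantified by RT-PCR plus capillary electrophoresis of 6-FAM-labelled, HpaI-cut fragments. Transfected HepG2 cells, 24 h compound exposure, endogenous NF-kB-driven cis element; gain or loss scored versus DMSO.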

Assay [5] is described as follows: ATG_NRF2_ARE_CIS: Attagene CIS-FACTORIAL HepG2 Assay for human Nuclear Factor Erythroid 2 Related Factor 2 (NFR2) response to Antioxidant Response Elements (ARE) (AID 2282992). The following applies: HepG2 Attagene ARE/NRF2 reporter, transcription factor activity; actives raise or lower the signal. The method, boiled down:
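Cis-factorial assay: transfected HepG2 reporter library, 24 h dosing, mRNA readout via RT-PCR/CE; DMSO-referenced bidirectional analysis.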

Assay [6] is described as follows: ATG_Oct_MLP_CIS: Attagene CIS-FACTORIAL HepG2 Assay for human Octamer-Binding Transcription Factor (Oct) (AID 2282993). The following applies: HepG2 Attagene cis-factorial Oct reporter, mRNA; actives raise or lower the signal. Summed up:
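After 24 h compound exposure, transfected HepG2 cells were lysed for total RNA; reporter-specific cDNA was PCR-amplified, fluorescently labelled and sized by capillary electrophoresis. Bidirectional curve fitting used DMSO as baseline.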

The target of assay [7] is Cellular tumor antigen p53 (Homo sapiens) (UniProt P04637). Kind of assay: ATG_p53_CIS: Attagene CIS-FACTORIAL HepG2 Assay for human p53 Transcription Factor (AID 2282994). The following applies: HepG2 p53 cis-element reporter, Attagene mRNA; actives raise or lower the signal. The method, boiled down: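 Using HepG2 hepatoma cells carrying cis-acting multiplexed reporters, mRNA induction is detected after a 24 h exposure. Gain- and loss-of-signal responses are fitted relative to DMSO-treated cells.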
Cellular tumor antigen p53 (Homo sapiens), sequence (P04637 whole entry, looked up): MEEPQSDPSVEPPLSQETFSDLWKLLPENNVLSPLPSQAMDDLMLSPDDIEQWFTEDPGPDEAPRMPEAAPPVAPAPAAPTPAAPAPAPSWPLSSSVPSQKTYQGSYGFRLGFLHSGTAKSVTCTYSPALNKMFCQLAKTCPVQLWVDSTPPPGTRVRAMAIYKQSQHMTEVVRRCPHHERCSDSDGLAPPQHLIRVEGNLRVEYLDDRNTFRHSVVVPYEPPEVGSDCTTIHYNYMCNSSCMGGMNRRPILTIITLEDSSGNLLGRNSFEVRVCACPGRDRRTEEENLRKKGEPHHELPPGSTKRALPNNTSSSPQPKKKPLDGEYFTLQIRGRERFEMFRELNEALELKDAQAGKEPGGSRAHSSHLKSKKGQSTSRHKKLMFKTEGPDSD

Assay [8] can be described thus: BSK_3C_TissueFactor: BioMAP Diversity Plus: 3C Assay for Tissue Factor Biomarker Activity (AID 2282997). The note with it: BioMAP 3C HUVEC, tissue factor biomarker readout; actives raise or lower the signal. The method, boiled down:
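ELISA read-out of Tissue Factor levels on human umbilical vein endothelium collected 24 h after chemical dosing. Gain or loss of signal was fitted relative to DMSO.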

A short description of assay [9]: BSK_3C_uPAR: BioMAP Diversity Plus: 3C Assay for Urokinase-type plasminogen activator receptor (uPAR) Biomarker Activity (AID 2282998). The note with it: BioMAP 3C HUVEC, uPAR biomarker ELISA; actives raise or lower the signal. The method, boiled down:
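Values derive from bidirectional curve fitting relative to DMSO, which served as baseline of activity. uPAR was measured by ELISA in human umbilical vein endothelial primary cultures 24 h after compound addition.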

Assay [10] in a line: BSK_3C_VCAM1: BioMAP Diversity Plus: 3C Assay for Vascular cell adhesion molecule 1 (VCAM1) Biomarker Activity (AID 2282999). The following applies: BioMAP 3C HUVEC, VCAM1 ELISA, cytokine-stimulated; actives raise or lower the signal. The method, boiled down: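 Human umbilical vein endothelial cells (3C system), biomarker read by ELISA 24 h after dosing; bidirectional fit against DMSO baseline. Cytotoxicity tracked by SRB total-protein staining in parallel cultures at biomarker time.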

The nature of assay [11]: BSK_4H_Eotaxin3: BioMAP Diversity Plus: 4H Assay for Eotaxin 3 Biomarker Activity (AID 2283000).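 For outcome: CCL26 protein level quantified by ELISA in parallel with SRB cytotoxicity check.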 The note with it: primary human endothelial cells (HUVEC); actives raise or lower the signal. Summed up: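 Chemicals were added to human umbilical vein endothelium cultures, and Eotaxin-3 was quantified by ELISA at 24 h. Values were derived by bidirectional fitting with DMSO serving as negative control and activity baseline.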

In assay [12] the target is human Peroxisome Proliferator-activated Receptor alpha (PPARa), PPARA (gene 5465) (UniProt Q07869). The assay is described as follows: ATG_PPARa_TRANS: Attagene TRANS-FACTORIAL HepG2 Assay for human Peroxisome Proliferator-activated Receptor alpha (PPARa) (AID 2283001; active = hit-call score of the fitted dose curve at least 0.9, where 1 is the maximum). Summed up: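 Measures transcriptional activity of an exogenous chimeric PPARa-Gal4 protein in transiently transfected HepG2 cells after 24 h dosing. Reporter mRNA quantified via RT-PCR and capillary electrophoresis; DMSO served as negative control.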
human Peroxisome Proliferator-activated Receptor alpha (PPARa), PPARA (gene 5465), sequence (Q07869 whole entry, looked up, the tested form may be a part): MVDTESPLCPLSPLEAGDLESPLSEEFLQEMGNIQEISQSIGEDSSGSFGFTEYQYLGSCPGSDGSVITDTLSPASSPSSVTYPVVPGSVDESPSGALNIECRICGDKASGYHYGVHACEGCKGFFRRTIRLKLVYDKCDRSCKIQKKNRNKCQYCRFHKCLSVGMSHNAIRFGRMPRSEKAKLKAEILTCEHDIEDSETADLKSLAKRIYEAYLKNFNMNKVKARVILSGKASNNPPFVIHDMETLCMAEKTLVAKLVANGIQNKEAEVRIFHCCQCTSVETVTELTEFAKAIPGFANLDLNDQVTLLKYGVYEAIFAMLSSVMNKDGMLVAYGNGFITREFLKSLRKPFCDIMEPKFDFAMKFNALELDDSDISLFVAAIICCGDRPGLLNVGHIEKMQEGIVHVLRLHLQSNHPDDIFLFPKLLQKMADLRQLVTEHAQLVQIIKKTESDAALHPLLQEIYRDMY

For assay [13], the target named is human Peroxisome Proliferator-activated Receptor delta (PPARd), PPARD (gene 5467) (UniProt Q03181). The assay is described as follows: ATG_PPARd_TRANS: Attagene TRANS-FACTORIAL HepG2 Assay for human Peroxisome Proliferator-activated Receptor delta (PPARd) (AID 2283002; active = hit-call score of the fitted dose curve at least 0.9, where 1 is the maximum). Summed up:
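Read-out: reporter mRNA induction, quantified by fluorescent RT-PCR products resolved by capillary electrophoresis. Human HepG2 liver cells carried transiently transfected Gal4-UAS reporter constructs with chimeric NR-Gal4 fusions. Cells were dosed for 24 h; DMSO served as baseline.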

Read-out in assay [14]: Intercellular Adhesion Molecule 1 (ICAM1), ICAM1 (gene 3383)
The assay is described as follows: BSK_3C_ICAM1: BioMAP Diversity Plus: 3C Assay for Intercellular Adhesion Molecule 1 (ICAM1) Biomarker Activity (AID 2283003). The following applies: primary human endothelial cells (HUVEC); actives raise or lower the signal. The method, boiled down:
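Primary human umbilical vein endothelial cells in the BioMAP 3C system were exposed to chemicals for 24 h, then ICAM-1 was quantified by ELISA. Activity was fitted bidirectionally against the DMSO negative control baseline.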

Assay [15] in a line: BSK_3C_Proliferation: Cell Proliferation Assessment in the BioMAP Diversity Plus: 3C Assay (AID 2283006).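 For AC50: potency may reflect either rise or fall in cell number versus DMSO.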 The following applies: primary human endothelial cells (HUVEC). Summed up:
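Human umbilical vein endothelial cells were grown sub-confluent and exposed to chemical for 48 h, then fixed with 10% TCA and stained with 0.1% sulforhodamine B; absorbance at 560 nm gave relative cell number, fitted bidirectionally against DMSO baseline.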

For assay [16], the target named is Peroxisome proliferator-activated receptor gamma (Homo sapiens) (UniProt P37231). Kind of assay: ATG_PPARg_TRANS: Attagene TRANS-FACTORIAL HepG2 Assay for human Peroxisome Proliferator-activated Receptor-gamma (PPARg) (AID 2283007; active = hit-call score of the fitted dose curve at least 0.9, where 1 is the maximum). The method, boiled down: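 Read-out: reporter mRNA induction, detected by fluorescence after RT-PCR and capillary electrophoresis. Transiently transfected human HepG2 liver cells carrying a chimeric NR-Gal4 construct were dosed for 24 h; activity was fitted upward relative to DMSO.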
Peroxisome proliferator-activated receptor gamma (Homo sapiens), sequence (P37231 whole entry, looked up, the tested form may be a part): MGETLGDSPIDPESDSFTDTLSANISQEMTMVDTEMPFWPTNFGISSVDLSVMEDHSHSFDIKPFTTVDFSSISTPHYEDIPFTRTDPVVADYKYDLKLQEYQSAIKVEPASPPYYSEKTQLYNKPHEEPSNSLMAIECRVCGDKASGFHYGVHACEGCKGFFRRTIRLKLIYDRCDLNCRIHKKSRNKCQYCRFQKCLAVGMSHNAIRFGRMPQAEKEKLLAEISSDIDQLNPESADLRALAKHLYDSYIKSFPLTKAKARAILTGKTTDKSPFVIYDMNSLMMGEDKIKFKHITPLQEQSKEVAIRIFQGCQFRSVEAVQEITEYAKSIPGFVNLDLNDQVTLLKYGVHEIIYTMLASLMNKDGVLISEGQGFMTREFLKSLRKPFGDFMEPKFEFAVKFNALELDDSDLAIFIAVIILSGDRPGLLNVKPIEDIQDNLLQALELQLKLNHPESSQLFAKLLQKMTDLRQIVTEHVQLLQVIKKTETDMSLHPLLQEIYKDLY

The target of assay [17] is Nuclear receptor subfamily 1 group I member 2 (Homo sapiens) (UniProt O75469). The assay is described as follows: ATG_PXR_TRANS: Attagene TRANS-FACTORIAL HepG2 Assay for human Pregnane X Receptor (PXR) (AID 2283008; active = hit-call score of the fitted dose curve at least 0.9, where 1 is the maximum). Summed up:
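Fluorescence intensity of FAM-labelled, HpaI-digested reporter amplicons, separated by capillary electrophoresis, quantifies induction. HepG2 cells with PXR-Gal4 trans-reporter system were exposed 24 h; DMSO defines baseline.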

Assay [18] has as its target human Retinoic Acid Receptor gamma (RARg), RARG (gene 5916) (UniProt P13631). Kind of assay: ATG_RARg_TRANS: Attagene TRANS-FACTORIAL HepG2 Assay for human Retinoic Acid Receptor gamma (RARg) (AID 2283009; active = hit-call score of the fitted dose curve at least 0.9, where 1 is the maximum). Summed up: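 HepG2 cells transiently transfected with multiplexed reporter units expressing chimeric RARg-GAL4 and GAL4-UAS-driven reporters; 24 h compound exposure. Reporter mRNA quantified by RT-PCR with fluorescent labelling and capillary electrophoresis; gain-of-signal fitted relative to DMSO baseline.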

Assay [19] addresses human Retinoic Acid Receptor beta (RARb), RARB (gene 5915) (UniProt P10826). The assay is described as follows: ATG_RARb_TRANS: Attagene TRANS-FACTORIAL HepG2 Assay for human Retinoic Acid Receptor beta (AID 2283004; active = hit-call score of the fitted dose curve at least 0.9, where 1 is the maximum). Summed up:
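Transient transfection of HepG2 with multiple reporter units → chemical dosing, 24 h → total RNA isolation → RT with oligo(dT) → reporter-specific PCR, 6-FAM primer extension, HpaI digest → capillary electrophoresis. Positive direction vs DMSO control.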

Assay [20] deals with Retinoic acid receptor alpha (Homo sapiens) (UniProt P10276). Kind of assay: ATG_RARa_TRANS: Attagene TRANS-FACTORIAL HepG2 Assay for human Retinoic Acid Receptor alpha (RARa) (AID 2283005; active = hit-call score of the fitted dose curve at least 0.9, where 1 is the maximum). Summed up:
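HepG2 transiently transfected with multiplex GAL4-UAS reporter units including a human RARa–GAL4 chimera; 24 h compound exposure. Reporter mRNA quantified by RT-PCR, 6-FAM labeling and capillary electrophoresis; gain of signal versus DMSO.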

Where “and” joins values, the source holds several entries; their conditions need not be identical. Equal values may be shown once. Results filed as inconclusive are left out. More than one record can exist for a structure, and the calls need not agree. Calls of active or inactive are those of the source. Rule for the calls, unless noted: active = hit-call score of the fitted dose curve at least 0.9, where 1 is the maximum; inactive = score below 0.9.

Nuclear receptor subfamily 1 group I member 2 (Homo sapiens), sequence (O75469 whole entry, looked up, the tested form may be a part): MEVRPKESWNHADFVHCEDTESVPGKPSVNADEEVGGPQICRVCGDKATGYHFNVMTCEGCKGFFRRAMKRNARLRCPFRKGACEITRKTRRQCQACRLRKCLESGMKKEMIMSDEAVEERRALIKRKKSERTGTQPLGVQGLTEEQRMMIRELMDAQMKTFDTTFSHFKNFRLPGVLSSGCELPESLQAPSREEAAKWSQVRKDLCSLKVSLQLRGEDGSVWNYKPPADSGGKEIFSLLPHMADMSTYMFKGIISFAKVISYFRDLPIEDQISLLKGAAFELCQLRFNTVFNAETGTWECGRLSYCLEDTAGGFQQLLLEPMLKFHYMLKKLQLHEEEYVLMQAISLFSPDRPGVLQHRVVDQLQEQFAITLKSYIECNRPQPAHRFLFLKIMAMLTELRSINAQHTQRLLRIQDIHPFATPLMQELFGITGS
Myc proto-oncogene protein (Homo sapiens), sequence (P01106 whole entry, looked up, the tested form may be a part): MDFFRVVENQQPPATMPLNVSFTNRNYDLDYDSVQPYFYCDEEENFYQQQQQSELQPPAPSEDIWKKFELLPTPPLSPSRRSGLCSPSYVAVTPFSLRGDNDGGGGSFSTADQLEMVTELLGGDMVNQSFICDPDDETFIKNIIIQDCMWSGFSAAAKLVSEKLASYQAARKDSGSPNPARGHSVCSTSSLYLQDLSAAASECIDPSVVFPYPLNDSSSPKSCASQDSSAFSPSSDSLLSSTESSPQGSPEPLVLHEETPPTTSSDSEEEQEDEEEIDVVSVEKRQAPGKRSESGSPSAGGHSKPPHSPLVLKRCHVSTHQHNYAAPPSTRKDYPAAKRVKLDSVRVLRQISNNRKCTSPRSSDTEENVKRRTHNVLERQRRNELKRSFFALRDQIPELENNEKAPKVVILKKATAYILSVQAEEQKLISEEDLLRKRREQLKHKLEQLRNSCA
human Peroxisome Proliferator-activated Receptor delta (PPARd), PPARD (gene 5467), sequence (Q03181 whole entry, looked up, the tested form may be a part): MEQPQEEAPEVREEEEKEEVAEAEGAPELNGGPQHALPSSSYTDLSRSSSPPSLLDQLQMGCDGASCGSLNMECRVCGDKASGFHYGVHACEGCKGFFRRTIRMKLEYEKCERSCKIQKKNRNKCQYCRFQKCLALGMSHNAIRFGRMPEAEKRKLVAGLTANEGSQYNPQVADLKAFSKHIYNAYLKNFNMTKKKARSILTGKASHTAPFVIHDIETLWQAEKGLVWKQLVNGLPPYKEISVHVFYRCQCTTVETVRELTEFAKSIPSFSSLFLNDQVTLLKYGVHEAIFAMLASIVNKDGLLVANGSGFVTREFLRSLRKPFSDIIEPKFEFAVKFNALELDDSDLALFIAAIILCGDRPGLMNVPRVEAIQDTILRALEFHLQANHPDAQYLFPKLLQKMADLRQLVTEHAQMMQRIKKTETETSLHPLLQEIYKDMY
Nuclear respiratory factor 1 (Homo sapiens), sequence (Q16656 whole entry, looked up): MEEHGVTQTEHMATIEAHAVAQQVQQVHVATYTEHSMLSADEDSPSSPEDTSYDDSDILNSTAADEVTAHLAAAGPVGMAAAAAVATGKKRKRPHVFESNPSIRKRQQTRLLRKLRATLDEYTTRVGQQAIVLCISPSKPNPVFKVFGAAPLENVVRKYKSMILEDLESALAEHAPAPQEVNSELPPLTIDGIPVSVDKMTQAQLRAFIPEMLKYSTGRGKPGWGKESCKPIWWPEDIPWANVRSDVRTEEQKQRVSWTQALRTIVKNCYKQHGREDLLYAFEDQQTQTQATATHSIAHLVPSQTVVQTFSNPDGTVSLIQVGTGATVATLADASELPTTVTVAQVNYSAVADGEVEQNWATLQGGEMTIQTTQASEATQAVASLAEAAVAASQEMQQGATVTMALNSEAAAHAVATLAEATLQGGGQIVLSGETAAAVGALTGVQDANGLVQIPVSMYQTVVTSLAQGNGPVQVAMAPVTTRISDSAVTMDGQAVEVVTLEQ
human Retinoic Acid Receptor gamma (RARg), RARG (gene 5916), sequence (P13631 whole entry, looked up, the tested form may be a part): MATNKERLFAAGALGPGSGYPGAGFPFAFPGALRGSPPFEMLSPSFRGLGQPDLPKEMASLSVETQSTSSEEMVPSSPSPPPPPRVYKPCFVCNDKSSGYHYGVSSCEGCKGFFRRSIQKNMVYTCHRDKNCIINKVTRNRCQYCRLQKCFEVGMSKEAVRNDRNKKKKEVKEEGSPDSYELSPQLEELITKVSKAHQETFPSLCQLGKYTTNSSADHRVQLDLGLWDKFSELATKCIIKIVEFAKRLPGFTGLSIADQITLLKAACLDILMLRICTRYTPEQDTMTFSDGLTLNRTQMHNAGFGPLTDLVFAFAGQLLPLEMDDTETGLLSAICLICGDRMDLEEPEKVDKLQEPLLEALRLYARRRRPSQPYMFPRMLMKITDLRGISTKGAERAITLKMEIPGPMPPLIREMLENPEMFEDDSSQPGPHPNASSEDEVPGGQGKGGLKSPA
Retinoic acid receptor alpha (Homo sapiens), sequence (P10276 whole entry, looked up, the tested form may be a part): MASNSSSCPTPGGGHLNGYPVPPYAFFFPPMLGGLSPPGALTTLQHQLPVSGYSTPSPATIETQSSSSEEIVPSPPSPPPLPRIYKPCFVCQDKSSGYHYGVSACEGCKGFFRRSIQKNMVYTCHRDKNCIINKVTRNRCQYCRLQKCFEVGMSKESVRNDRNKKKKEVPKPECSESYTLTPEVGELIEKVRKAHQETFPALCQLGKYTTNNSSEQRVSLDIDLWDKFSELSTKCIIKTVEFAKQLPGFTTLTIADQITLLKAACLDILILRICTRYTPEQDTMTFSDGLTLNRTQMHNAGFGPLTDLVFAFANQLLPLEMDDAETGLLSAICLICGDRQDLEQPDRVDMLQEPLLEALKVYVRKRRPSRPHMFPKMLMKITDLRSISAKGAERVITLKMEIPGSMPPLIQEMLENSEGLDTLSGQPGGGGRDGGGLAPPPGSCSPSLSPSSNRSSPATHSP
human Retinoic Acid Receptor beta (RARb), RARB (gene 5915), sequence (P10826 whole entry, looked up): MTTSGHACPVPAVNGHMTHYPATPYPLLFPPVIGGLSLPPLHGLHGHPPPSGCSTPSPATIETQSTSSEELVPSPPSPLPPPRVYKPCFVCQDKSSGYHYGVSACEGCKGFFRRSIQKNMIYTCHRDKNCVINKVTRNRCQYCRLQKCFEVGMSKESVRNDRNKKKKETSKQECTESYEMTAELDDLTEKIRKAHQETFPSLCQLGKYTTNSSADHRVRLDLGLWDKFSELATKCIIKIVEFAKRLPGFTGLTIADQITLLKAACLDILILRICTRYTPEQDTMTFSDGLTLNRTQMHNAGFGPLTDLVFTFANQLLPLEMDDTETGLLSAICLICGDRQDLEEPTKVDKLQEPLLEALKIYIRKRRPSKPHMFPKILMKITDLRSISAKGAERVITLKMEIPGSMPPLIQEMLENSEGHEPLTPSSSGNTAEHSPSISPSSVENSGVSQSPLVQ

Usually AC50 stands for the midpoint of the concentration-response curve, whichever way the signal moves. As for `CCN(CCO)S(=O)(=O)C(F)(F)C(F)(F)C(F)(F)C(F)(F)C(F)(F)C(F)(F)C(F)(F)C(F)(F)F`, the outcome in assay [1], in [2], in assay [3], in assay [4], in assay [7] and in assay [9] was inactive. Moreover, the outcome in [10], in assay [12], in assay [13], in [16], in assay [17] and in [18] was inactive. In addition, the AC50 is 110 µM (active) in [5]; 15.4 µM (active) in assay [6]; 55.1 µM (active) and 9.9 µM (active) in assay [8]; 8.1 µM (active) in assay [9]; 20.9 µM (active) and 43.5 µM (active) in [11]; 50.8 µM (active) and 9.21 µM (active) in [14]. Besides, in assay [15], the AC50 was 8.37 µM (active) and 10.7 µM (active).

In the case of `O=S(=O)(O)CCC(F)(F)C(F)(F)C(F)(F)C(F)(F)C(F)(F)C(F)(F)C(F)(F)C(F)(F)F`, the result in [1], in assay [2], in assay [3], in assay [4], in [6] and in assay [7] was inactive. The result in assay [8], in [9], in assay [10], in [11], in [13] and in [14] was inactive. In addition, the outcome in assay [15], in assay [16] and in assay [17] was inactive. Also, the AC50 in assay [5] was 91.8 µM (active).

As for `CNS(=O)(=O)C(F)(F)C(F)(F)C(F)(F)C(F)(F)C(F)(F)C(F)(F)C(F)(F)C(F)(F)F`, the molecule was classed as inactive in assay [1], in assay [2], in assay [3], in [4], in assay [5] and in [6]. In addition, the result in assay [7], in [8], in assay [10], in assay [11], in assay [12] and in assay [13] was inactive. In addition, the outcome in assay [14], in assay [19], in assay [20], in assay [16], in [17] and in assay [18] was inactive. In addition, the AC50 in assay [15] is 30 µM (active) and 23.8 µM (active).
